The source of these data is PubChem BioAssay AID2685 (National Center for Advancing Translational Sciences (NCATS), 2010).

Screen size: about 320,000 compounds; about 2,100 (0.66%) were called active. About 53% were inconclusive and are not listed. The call rests on the fitted dose curve; in most records, active means well fitted inhibition curve with a large enough effect in the signal ratio, with a control signal flat (not every such curve was filed as active); inconclusive means small, poorly fitted or top-dose-only effect, or effect the other way, or a change in a side signal; inactive means flat fitted curve, though single readings scatter; the % refers to the signal ratio. The list comes from a sample in which actives are over-represented; it also holds similar structures and randomly drawn compounds.
Potency means the concentration at half of the fitted maximal effect.

This assay in a line: qHTS Assay for Lipid Storage Modulators in Drosophila S3 Cells.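 On cell number change: cells counted by Cell Tracker Red CMTPX staining in the red channel.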 On lipid storage change, negative = inhibition: on the % scale 0 is the no-effect control and ±100 the full control effect. The note with it: BODIPY lipid droplet fluorescence, 18-24 h, cells fed with added oleic acid; cell number change: measured here: cell count max response; series mostly up to 46.1 µM; lipid storage change, negative = inhibition: at the top concentration. The gist of the method: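 Drosophila S3 cells got compounds at several concentrations plus oleic acid (400 uM solution). Laser-scanning cytometry with 488 nm excitation read lipid droplets at 500-530 nm and cells at 575-640 nm. Percent activity was relative to 20 uM Triacsin C.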
For orientation: qHTS replaces the single test concentration by a dilution series.
For the compound `COCc1cc(C)nc(SCC(=O)Nc2ccc3c(c2)OCCO3)c1C#N`, the “lipid storage change, negative = inhibition” value was 23.6% (inactive) and the cell number change is 16.8%.

As for `Cc1cc(=O)oc2cc(Oc3ncccc3[N+](=O)[O-])ccc12`, the “lipid storage change, negative = inhibition” value was -0.796% (inactive) and the cell number change stood at 13.9%.

Consider `NC(=O)/C=C\c1cn(-c2ccccc2)nc1-c1ccc2c(c1)OCCO2`, for which the “lipid storage change, negative = inhibition” value was 33.5% (inactive) and the cell number change was 13.6%.

For the compound `Cc1ccc(OCC(=O)Nc2ccc(S(=O)(=O)N3CCOCC3)cc2)c(C)c1`, the result was inactive and the cell number change was 25.8%.

Turning to `O=C(NS(=O)(=O)Oc1cccc(Cl)c1Cl)OC[C@@H]1CCCN2CCCCC12` (stereo partly drawn), the “lipid storage change, negative = inhibition” value is -4.86% (inactive) and the cell number change is -10.2%.

Consider `CC(C)CSc1nc2c(c(=O)[nH]c(=O)n2C)n1CCc1ccccc1`, for which the outcome was inactive and the cell number change is 0.065%.

For `COc1cccc(/C=N/NC(N)=S)c1OS(=O)(=O)c1ccccc1`, the “lipid storage change, negative = inhibition” value was -5.43% (inactive) and the cell number change was -16.4%.

As to `COCCCNC(=O)c1cc(OC)c(OC)c(OC)c1`, the Potency was 16.4 µM (active) and the cell number change was -1.92%.

Take `Cc1cccc(-c2nc3sc(C)cc3c(=O)o2)c1`: the “lipid storage change, negative = inhibition” value is -0.0238% (inactive) and the cell number change came to 1.66%.

On to `CCN(CC)CCN(Cc1cc2cc3c(cc2[nH]c1=O)OCCO3)C(=O)NC1CCCCC1`, for which the Potency was 16.4 µM (active) and the cell number change came out at 4.42%.

Regarding `CC(=O)NS(=O)(=O)c1ccc(NC(=O)c2cc3c(=O)n4ccccc4nc3s2)cc1`, the “lipid storage change, negative = inhibition” value was 5.64% (inactive) and the cell number change was determined as 21.8%.

Turning to `CCC(=O)NC1(Cc2ccc(O)cc2)CCCCC1`, the “lipid storage change, negative = inhibition” value was -26.5% (inactive) and the cell number change is -37.5%.

For the compound `CCOC(=O)N1CCN(C(=O)CN(c2cccc(C)c2)S(=O)(=O)c2ccc(C)cc2)CC1`, the Potency was 5.8 µM (active) and the cell number change is 6.11%.

For `COC(=O)[C@@H](NC(=O)NCc1cccc(OC)c1)C(C)C`, the “lipid storage change, negative = inhibition” value was 10.7% (inactive) and the cell number change is -13.3%.

Turning to `Cc1ccc(NC(=S)N2CCC(N(C)CC3CCCO3)CC2)cc1C` (stereo not drawn), the “lipid storage change, negative = inhibition” value was 7.38% (inactive) and the cell number change came to 5.03%.

As to `O=C(O)CCCCCN1C(=O)/C(=C\c2ccncc2)SC1=S`, the Potency was 3.26 µM (active) and the cell number change was -19.2%.

On to `Cc1cccc(-n2ncc3c(=O)[nH]c(SCC(=O)NCCC4=CCCCC4)nc32)c1`, for which the “lipid storage change, negative = inhibition” value was -10.6% (inactive) and the cell number change was -11%.

With `COc1ccccc1NC(=O)C(C/C=C(/C)Cl)C(C)=O` (stereo not drawn), the compound was classed as inactive and the cell number change was 12.3%.

Regarding `CN(C)S(=O)(=O)c1ccc2c(c1)nc(CCC(=O)NCc1ccc(Cl)cc1)n2C`, the cell number change was -1.78% and the lipid storage change, negative = inhibition is -6.65% [at 9.22 µM] (inactive).

As for `CC(C)c1ccc(OCCCN2CCCC2)cc1`, the “lipid storage change, negative = inhibition” value was -5.07% (inactive) and the cell number change came to 0.741%.

Consider `Cc1ccccc1C(=O)NCCn1cc(SCC(=O)NCC2CCCO2)c2ccccc21` (stereo not drawn), for which the “lipid storage change, negative = inhibition” value was -8.86% (inactive) and the cell number change is 4.31%.

`Cc1cccc(N2CCN(C(=O)COc3ccc4c(c3)CCC4)CC2C)c1` (stereo not drawn): the Potency is 2.06 µM (active) and the cell number change is -2.19%.

Consider `O=C1C(=O)N(CCN2CCOCC2)C(c2ccccn2)/C1=C(/O)c1ccccc1` (stereo not drawn), for which the “lipid storage change, negative = inhibition” value is 3.62% (inactive) and the cell number change is 1.37%.

For the compound `CCc1ccc(NC(=O)C/C(C)=N/NC(=O)OCc2ccc(OC)cc2)cc1`, the “lipid storage change, negative = inhibition” value is 4.54% (inactive) and the cell number change came out at 1.96%.

Take `CCN(CC)CCNC(=O)c1ccc(NC(=O)c2ccc3c(c2)CCC3)cc1`: the “lipid storage change, negative = inhibition” value is 9.17% (inactive) and the cell number change is 2.22%.

Turning to `CCN=C1S/C(=C/c2ccc(-c3ccc(Cl)cc3C(=O)O)o2)C(=O)N1CC`, the compound was called inactive.

Take `O=C(CN1C(=O)/C(=C\c2cccc(Cl)c2)Oc2ccccc21)N1CCN(c2ccccn2)CC1`: the “lipid storage change, negative = inhibition” value is 21.7% (inactive).

As for `COc1ccc(NC(=O)COC(=O)[C@@H]2CCCN2C(=O)c2cccs2)cc1`, the Potency is 29.1 µM (active) and the cell number change is 7.9%.

As to `Cc1ccccc1NS(=O)(=O)c1ccc(C)c(C(=O)N2CCOCC2)c1`, the “lipid storage change, negative = inhibition” value was 10.2% (inactive) and the cell number change is 1.29%.

For the compound `O=S(=O)(c1cccs1)N1CCN(S(=O)(=O)c2cccs2)CC1`, the “lipid storage change, negative = inhibition” value was 0.709% (inactive) and the cell number change turned out to be 5.37%.

As for `COC(C(=O)Nc1ccnn1C1CCN(Cc2ccccn2)CC1)c1ccccc1` (stereo not drawn), the “lipid storage change, negative = inhibition” value was -3.44% (inactive) and the cell number change came out at -9.38%.

For the compound `Nn1cc(-c2ccccc2)nc1SCC(=O)NCC(F)(F)F`, the outcome was inactive.

As to `O=C(O)CCCN=C1NC2(CCCC2)Cc2ccccc21`, the “lipid storage change, negative = inhibition” value is 6.16% (inactive) and the cell number change was 11.6%.

Turning to `O=S(=O)(NC1CC1)c1ccc(S(=O)(=O)N2CCN3CCCC3C2)cc1` (stereo not drawn), the “lipid storage change, negative = inhibition” value is -25.1% (inactive) and the cell number change was -22%.

For the compound `Cc1nc(CNC(=O)CC2C(=O)NCCN2Cc2ccc(F)cc2)cs1` (stereo not drawn), the “lipid storage change, negative = inhibition” value is -3.08% (inactive) and the cell number change was 20.2%.

In the case of `COc1cccc(CNC(=O)N[C@@H](C)C(=O)O)c1`, the “lipid storage change, negative = inhibition” value was -15.6% (inactive) and the cell number change was 1.68%.

Take `O=C(CSC1=NS(=O)(=O)c2cc(Cl)ccc2N1)Nc1ccccc1F`: the “lipid storage change, negative = inhibition” value is 1.27% (inactive) and the cell number change was 0.0379%.

On to `CC(C)C(=O)Nc1ccccc1-c1nc2ccccc2[nH]c1=O`, for which the compound was classed as inactive and the cell number change is -27.6%.

For the compound `O=S(=O)(Nc1ccncc1)c1ccc(Cl)cc1`, the Potency was 10.3 µM (active) and the cell number change came out at -14.9%.

Take `O=C(O)c1cccc(Nc2ncnc3ccc(Br)cc23)c1`: the “lipid storage change, negative = inhibition” value is -2.57% (inactive) and the cell number change stood at -2.61%.

Turning to `COc1ccc(NS(=O)(=O)c2ccc(N3CC(O)=C(c4ccccc4)C3=N)cc2)cc1`, the “lipid storage change, negative = inhibition” value was 12.1% (inactive) and the cell number change is 18.3%.

Turning to `CC(=O)c1nn(-c2cccc(Br)c2)cc1C(=O)c1ccc2ccccc2c1`, the Potency was 5.17 µM (active) and the cell number change was -7.14%.

Consider `C=CCOc1ccc(-c2nc3c(c(=O)[nH]c(=O)n3Cc3ccccc3)n2CCCOC)cc1`, for which the “lipid storage change, negative = inhibition” value was -1% (inactive) and the cell number change amounted to 4.84%.

Consider `COc1ccc(OC(=O)NCCc2ccccc2)cc1`, for which the result was inactive.

As to `COc1ccc(C2/C(=C(\O)c3ccc(OC)c(Cl)c3)C(=O)C(=O)N2CCN(C)C)cc1` (stereo not drawn), the “lipid storage change, negative = inhibition” value is -3.93% (inactive) and the cell number change is 7.61%.

In the case of `c1ccc(NC(=NCc2ccco2)c2ccccc2)cc1`, the “lipid storage change, negative = inhibition” value was -0.489% (inactive) and the cell number change was found to be 0.492%.
